# In PubChem BioAssay AID504834 (National Center for Advancing Translational Sciences (NCATS), 2011):
# Among all 320,000 compounds or so, about 22,000 (6.9%) were called active. Not shown: some 27% with an inconclusive outcome. The entries come from a sample that favours actives as a whole. Values without a mark were called inactive. Calls follow the shape of the dose curve; as a rule, active = well fitted inhibition curve with a large enough effect; inconclusive = small, poorly fitted or top-dose-only effect, or another doubt; inactive = no such curve, though single readings can be large or run the other way.
# Test: Primary qHTS for delayed death inhibitors of the malarial parasite plastid, 96 hour incubation
# Settings: P. falciparum luciferase reporter growth; series mostly up to 28.7 µM; activity change, negative = inhibition: at the top concentration
# Procedure, shortened: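 Erythrocytes infected with luciferase-expressing P. falciparum were dispensed at 2% hematocrit and 0.05% parasitemia (final), then incubated with compounds 96 hours at 37 C in 5% CO2. Luminescence after detection reagent addition reported growth.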
# % is scaled to controls: 0 for no effect and ±100 for the full control effect; potency is read from the fitted curve at half-maximal effect.
Structure (SMILES),"activity change, negative = inhibition [%]",Potency
COC(=O)c1cc(NC(=O)c2nn(C)c(=O)c3ccccc23)cc(C(=O)OC)c1,59.9,
COC(=O)CNc1nc(Cl)nc(N2CCC(C)CC2)n1,9.44,
O=C1NNC(c2ccccc2)=N/C1=C\c1ccc(Cl)cc1,,8.28 µM (active)
O=C(O)CC1(CC(=O)Nc2cccc(C(F)(F)F)c2)CCCC1,24.4,
COc1ccccc1-c1nnc(SCC(=O)Nc2cc(C)on2)o1,,13.1 µM (active)
O=C(NC(=O)c1ccccc1)NC(=O)c1ccccc1,-27.2,
COc1ccc(C2=NOC(C(=O)NCc3ccco3)C2)cc1OC (configuration not stated),-4.01,
Cc1ccc(NS(=O)(=O)c2cn(C)c(=O)n(C)c2=O)c(C)c1,-6.8,
COc1ccc(-n2nc(C(=O)NCC(=O)N3CCCCCC3)c3ccccc3c2=O)cc1Cl,,2.33 µM (active)
O=C(O)CCC(=O)N(Cc1ccccc1)Cc1ccccc1,-11.1,
COc1ccc(CNC(=O)COc2cccnc2[N+](=O)[O-])cc1,27.4,
Cc1ccc(S(=O)(=O)c2c[nH]c3ccc(Cl)cc3c2=O)cc1,32.9,
COC(=O)c1ccc(C(NC(=O)OCc2ccccc2)/C(C)=C/[C@@H](C)C(=O)NCc2ccc(OC)c(OC)c2)cc1 (some centres not stated),,11.7 µM (active)
Cc1ccc(F)cc1NC(=O)c1cccc(N(C)C)c1,,11.7 µM (active)
CCOC(=O)N1CCN(Cc2nc3c(c(=O)n(C)c(=O)n3C)n2Cc2ccccc2)CC1,,13.1 µM (active)
COc1cccc(NC(=O)N2CCCC2C(=O)NC2CCCCC2)c1 (configuration not stated),-1.78,
CCOC(=O)C1CCCN(S(=O)(=O)c2ccc(-n3cnnn3)c(C)c2)C1 (configuration not stated),4.73,
Cn1c2ccccc2c(=O)c2c(O)cccc21,44.5,
CC(C)(Oc1ccc(Cl)cc1)C(=O)OCC(=O)NCCc1ccc(S(N)(=O)=O)cc1,9.46,
COc1ccc(N2CCN(CCNC(=O)CCN3C(=O)COc4ccccc43)CC2)cc1,24.2,
O=S(=O)(Nc1cccc(-n2cnnn2)c1)c1cnc(Cl)c(Cl)c1,30.6,
CC(=O)Nc1ccc(NC(=O)COc2ccccc2C(=O)Nc2cccc(Cl)c2Cl)cc1,-7.49,
O=C(COC(=O)c1ccc(Cl)nc1)NCc1cccs1,,2.33 µM (active)
CCOC(=O)c1c(NC(=S)Nc2ccccc2C)sc2c1CCC2,-22.4,
O=C(Nc1ccc(C(=O)N2CCCCC2)cc1)c1cccc([N+](=O)[O-])c1,-8.03,
O=C(COC(=O)c1ncc(Cl)c(Cl)c1Cl)NNC(=O)c1ccccc1,-2.5,

Structure (SMILES),"activity change, negative = inhibition [%]",Potency
COc1ccc(COC(=O)c2ccc(Cl)c(S(=O)(=O)N3CCOCC3)c2)cc1F,,14.7 µM (active)
CCOc1ccc(NC(=O)CCS(=O)(=O)c2ccc3c(c2)CCCN3C(=O)CC)cc1,,9.28 µM (active)
O=S(=O)(Nc1n[nH]c(C(F)(F)F)n1)c1ccccc1,28.7,
O=C(NCc1cccc(Cl)c1)C1CCC(=O)N(C2CC2)C1 (configuration not stated),35.7,
O=C(NCc1ccccc1Cl)C1CCN(S(=O)(=O)c2cccc3nonc23)CC1,-7.24,
CCOC(=O)c1c(C)[nH]c(C)c1S(=O)(=O)N(C)CC(=O)Nc1ccccc1C,-0.876,
O=C(NC(=S)Nc1ccc(S(=O)(=O)Nc2ncccn2)cc1)c1cccc(Br)c1,-13.4,
COc1ccc(-c2oc3ncnc(NCCCO)c3c2-c2ccc(OC)cc2)cc1,,2.08 µM (active)
Cc1ccccc1C(=O)NCC(c1ccco1)N1CCc2ccccc21 (configuration not stated),-10.7,
COc1ccc(C2CC(c3ccccc3)=NN2C(=O)c2ccc(Cl)c([N+](=O)[O-])c2)cc1 (configuration not stated),-9.04,
O=C(N1CCOCC1)N(Cc1ccccc1)c1ccccn1,2.7,
CC1CCN(CC(=O)c2c[nH]c3ccccc23)CC1,52.6,
CN(CC(=O)Nc1cccc(F)c1)C(=O)CC1CCCC1,30.9,
COc1ccc(NC(=O)CCNC(=O)Cn2cnc3sc4c(c3c2=O)CCCC4)cc1OC,14.1,
Cc1cc(C)c(C#N)c(Nc2cccc(Br)c2)n1,-2.25,
O=C(CCCC(=O)N1CCN(c2cccc(Cl)c2)CC1)c1ccccc1,4.4,
CCOC(=O)CC1COCCN1C(=O)c1cc(COc2ccc(F)c(F)c2)on1 (configuration not stated),16.8,
Cc1cccc[n+]1CC(=O)c1ccccc1,33.3,
CC(C)=NN1C(=O)c2ccccc2NC1(C)C,13.6,
CCCN1C2CCCC1CC(NC(=O)NC13CC4CC(CC(C4)C1)C3)C2 (configuration not stated),-27.6,
COc1cc(CC(=O)N2CCC(n3nccc3NC(=O)C3CC3)CC2)cc(OC)c1OC,22.8,
CSC1=NCCN1C(=O)Cc1cccc2ccccc12,0.0301,
O=S(=O)([N-]c1nc2ccccc2nc1-[n+]1ccc(Cc2ccccc2)cc1)c1ccc(Br)s1,,13.1 µM (active)
COc1ccc(C(=O)OCC(=O)c2ccc(Cl)s2)c(OC)c1OC,-21.3,
CC(CCN1CCN=C1N(C)C)c1ccccc1 (configuration not stated),0,
Cc1ccccc1Nc1nc(-c2cccnc2)cs1,-7.11,

Structure (SMILES),"activity change, negative = inhibition [%]",Potency
COc1ccc(S(=O)(=O)N2CCOC23CCN(S(=O)(=O)c2ccc([N+](=O)[O-])cc2)CC3)cc1,,11.7 µM (active)
Cc1nc([N+](=O)[O-])c(NCCCO)n1Cc1ccccc1,39.3,
Cc1c(CNCCc2ccccc2)c(C(=O)O)c(C)n1-c1ccccc1,0,
CCn1c(COc2ccccc2)nnc1SCC(=O)NCc1ccco1,51,
CC1(C)Cc2cccc(OCC(=O)N3CCN(c4ccc([N+](=O)[O-])cc4)CC3)c2O1,,5.22 µM (active)
Cc1cccn2c(=O)c3cc(C(=O)NCCN4CCOCC4)c(=N)n(Cc4cccnc4)c3nc12,,7.38 µM (active)
N#Cc1ccccc1NC(=O)c1ccc2c(c1)OCO2,26.6,
O=C(CCc1ccccc1)Nc1ccnn1C1CCN(Cc2ccc(OCCO)cc2)CC1,15.8,
CCOc1ccc(OCc2ccc(C(=O)N(C)c3ccccc3)o2)cc1,-9.61,
COc1cccc(NC(=O)CN2CCN(c3nc(-c4cccc(OC)c4)cs3)CC2)c1,-2.14,
CN=C1S/C(=C\c2c(OC)cc(OC)cc2OC)C(=O)N1C,14.8,
CCN(CC(=O)NCc1ccco1)S(=O)(=O)c1ccc(F)cc1,2.62,
COCc1c(C(=O)N/N=C\c2cccnc2)nnn1-c1nonc1N,-18.9,
COc1ccccc1CCNC(=O)c1c(C)nn(CC(C)C)c1Cl,2.72,
CC(C)N(C(=O)c1ccc(-c2ccccc2F)cc1)C(C)C,,4.65 µM (active)
C/C(=N\Nc1nncc2ccccc12)c1ccc(Cl)c([N+](=O)[O-])c1,64.3,
Cc1ccc2[nH]c3c(=O)n(Cc4ccccn4)cnc3c2c1,-4.35,
Cc1ccc2cc(C#N)c(NCCNC(=S)NCCCN3CCOCC3)nc2c1,31.8,
Cc1ccc(C)c(NC(=O)C(OC(=O)c2ccc(C)s2)c2ccccc2)c1 (configuration not stated),,2.94 µM (active)
CS(=O)(=O)c1ccc(Cl)c(NC(=O)COC(=O)c2cccc(S(=O)(=O)N3CCCC3)c2)c1,36,
CCCC(=O)Nc1ccc2c(c1)nc(CCNC(=O)c1ccco1)n2C,0,
Cc1ccc(S(=O)(=O)Oc2ccc(/C=N/NC(=O)c3ccncc3)cc2)cc1,40.8,
O=C(NCc1cc(C(F)(F)F)cc(C(F)(F)F)c1)C1CC(c2cccc(F)c2)=NO1 (configuration not stated),-0.218,
Cc1nnc(SC(C)C(=O)Nc2ccc(S(=O)(=O)NC3CCCCC3)cc2)s1 (configuration not stated),-8.76,
COc1ccc(CNc2ncnc3ccccc23)cc1,-3.8,
O=C(NC1CCN(C(=S)NCc2ccco2)CC1)c1ccc(F)cc1,,2.94 µM (active)

Structure (SMILES),"activity change, negative = inhibition [%]",Potency
COc1ccccc1NC(=O)C1CCN(C(=O)c2ccc(C(C)(C)C)cc2)CC1,25.4,
Cc1ccc(NS(=O)(=O)c2ccc(N/N=C/c3ccccc3OCC(=O)O)c([N+](=O)[O-])c2)c(C)c1,,9.28 µM (active)
COc1cc(OC)cc(-c2c(-c3ccc(F)cc3)c3cc(-c4ccc5cc[nH]c5c4)ccc3n2C)c1,,5.22 µM (active)
Cc1[nH]c(C)c(S(=O)(=O)N2CCN(c3cccc(C(F)(F)F)c3)CC2)c1C(=O)N1CCCC1,-18,
O=C(CSc1ccc(-c2ccc(Br)cc2)nn1)NCC1CCCO1 (configuration not stated),-3.49,
CCOc1ccc(C2C(C#N)=C(N)N(N(C)C)C3=C2C(=O)CCC3)cc1 (configuration not stated),59,
Cc1ccc(C(=O)CSc2ccccc2C(=O)O)cc1,188,
CCCCn1c(N)c(N(CCOC)C(=O)c2oc3ccc(OC)cc3c2C)c(=O)[nH]c1=O,0.114,
CC(=O)OC(COc1ccc(F)cc1)Cn1cnc2ccccc21 (configuration not stated),-11.5,
COc1cccc(-c2nn(-c3ccccc3)cc2/C=C(\C#N)C(=O)NCCCn2ccnc2)c1,,1.65 µM (active)
Cc1ccc(S(=O)(=O)N2CCN(C)CC2)cc1,-1.36,
Cc1cccc2c1N(CC(=O)OC(C)C)C(=O)C2=O,38.3,
FC(F)(F)c1ccnc(Oc2ccc(C3=NCCS3)cc2)c1,335,
CC(C)CN(C(=O)Cn1c(=O)cnc2ccccc21)C1CCS(=O)(=O)C1 (configuration not stated),0.302,
CCC1CCCCN1C(=O)CSc1nc(C)cc(C)n1 (configuration not stated),-20.6,
CCOC(=O)c1csc(NC(=O)Nc2cccc(OC)c2)n1,4.94,
N#CC1(NC(=O)COC(=O)CSc2ccc(F)cc2)CCCCC1,17.6,
O=C(NCc1ccncc1)C1CCN(C(=O)c2cccc(Cl)c2)CC1,45.8,
CCOC(=O)N1CCN(C(=O)c2ccc3c(=O)n(CCc4ccc(OC)c(OC)c4)c(=O)[nH]c3c2)CC1,,2.62 µM (active)
O=C(CNS(=O)(=O)c1ccc2ccccc2c1)Nc1ccc(F)c(F)c1F,12.1,
COP1(=O)C[C@@H](O)[C@@H](O)[C@@H](COCc2ccccc2)O1 (some centres not stated),30.8,
COc1cc(-c2c(-c3ccc4c(c3)OCO4)noc2C)ccc1F,-10.2,
CN(C)C(=O)c1ccc(NC(=O)COC(=O)c2cc3c(s2)CCCCC3)cc1,-11.1,
O=C(c1ccc(Cn2cc([N+](=O)[O-])cn2)o1)N1CCCC1,3.18,
